Laboratory results reported in PubChem BioAssay (NCATS).
Records with an inconclusive call do not appear. Where a call stands in place of a potency, no number is given. Active and inactive are the calls of the source. Unless noted, the call rests on the fitted dose curve; in most records, active means well fitted curve in the direction sought with a large enough effect; inconclusive means small, poorly fitted or top-dose-only effect, or another doubt; inactive means no such curve, though single readings can be large; an effect the other way counts as inactive or inconclusive.

Assays:
[1] = AP1 Signaling Pathway (AID 357; active means well fitted curve in either direction with a large enough effect, not every such curve was filed as active;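 further: ME-180 reporter cells stimulated with EGF at its EC50 level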)
Summary of the method: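 Modulation of EGF-driven AP-1 transcription was assessed with a beta-lactamase reporter in ME-180 cells. Compound and EC50 EGF were co-incubated 5 hours at 37 °C before 2.5-hour CCF4 loading at room temperature and dual-emission reading.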

[2] = target: Cytochrome P450 1A2 (Homo sapiens) (UniProt P05177); experiment: p450-cyp1a2 (AID 410; calls by dose curve)
Sequence of Cytochrome P450 1A2 (Homo sapiens) (P05177 whole entry, looked up): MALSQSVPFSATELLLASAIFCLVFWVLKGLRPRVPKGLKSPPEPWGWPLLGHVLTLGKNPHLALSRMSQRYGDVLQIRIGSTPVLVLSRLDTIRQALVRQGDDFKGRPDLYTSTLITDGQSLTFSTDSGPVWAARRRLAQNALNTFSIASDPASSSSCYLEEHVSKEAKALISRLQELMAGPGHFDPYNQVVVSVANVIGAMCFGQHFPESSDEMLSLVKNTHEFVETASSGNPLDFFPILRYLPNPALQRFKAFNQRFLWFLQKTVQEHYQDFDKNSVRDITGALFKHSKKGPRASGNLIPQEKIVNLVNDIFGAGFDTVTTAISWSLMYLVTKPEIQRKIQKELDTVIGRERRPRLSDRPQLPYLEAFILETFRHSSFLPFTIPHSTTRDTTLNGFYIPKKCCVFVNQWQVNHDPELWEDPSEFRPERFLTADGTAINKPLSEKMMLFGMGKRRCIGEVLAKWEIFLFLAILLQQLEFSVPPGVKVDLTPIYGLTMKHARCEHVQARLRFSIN
Summary of the method: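 Luminescent readout of luciferin formed from Luciferin-ME by human CYP1A2; data normalized against complete inhibition by 57 uM furafylline. Enzyme 20nM, substrate 100uM at Km, 100mM KPO4 buffer, 60 min reaction at room temperature.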

[3] = NFAT Signaling Pathway (AID 444; active means well fitted curve in either direction with a large enough effect, not every such curve was filed as active;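 further: carbachol stimulus at about its EC50 of 1 µM final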); settings: Jurkat NFAT-bla M1, carbachol, beta-lactamase ratio, 5 h; at 17.2 µM (top of the series) unless noted
Summary of the method: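 Jurkat cells carrying an NFAT-driven β-lactamase reporter and co-transfected muscarinic M1 receptor were treated with compound plus carbachol (1 uM final, an EC50 level) for 5 h at 37 °C. CCF4 loading followed for 1 h at RT; 460/530 nm ratio gave %activity.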

[4] = Stat Signaling Pathway (AID 446; active means well fitted curve in either direction with a large enough effect, not every such curve was filed as active;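 further: ME-180 cervical cancer cells given 40 pM IL-6 alongside compound; SIE-controlled beta-lactamase reporter measured as 460/530 nm FRET emission ratio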)
Summary of the method: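 ME-180 SIE-bla cells; overnight plating; cpd + IL-6 40 pM, 5 h, 37 C; LiveBLAzer 2.5 h RT; 460/530 nm emission ratio. Normalized to 300 pM IL-6 and 125 nM JAK inhibitor controls.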

[5] = target: Glucocorticoid receptor (Homo sapiens) (UniProt P04150); experiment: GR-GFP Redistribution (AID 450;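 active means compounds whose dose series gives a full or clear partial fitted curve of increased nuclear translocation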; further: potency means the concentration at half of the fitted maximal effect); settings: U2OS GR-GFP nuclear translocation, laser cytometry, 2 h
Sequence of Glucocorticoid receptor (Homo sapiens) (P04150 whole entry, looked up, the tested form may be a part): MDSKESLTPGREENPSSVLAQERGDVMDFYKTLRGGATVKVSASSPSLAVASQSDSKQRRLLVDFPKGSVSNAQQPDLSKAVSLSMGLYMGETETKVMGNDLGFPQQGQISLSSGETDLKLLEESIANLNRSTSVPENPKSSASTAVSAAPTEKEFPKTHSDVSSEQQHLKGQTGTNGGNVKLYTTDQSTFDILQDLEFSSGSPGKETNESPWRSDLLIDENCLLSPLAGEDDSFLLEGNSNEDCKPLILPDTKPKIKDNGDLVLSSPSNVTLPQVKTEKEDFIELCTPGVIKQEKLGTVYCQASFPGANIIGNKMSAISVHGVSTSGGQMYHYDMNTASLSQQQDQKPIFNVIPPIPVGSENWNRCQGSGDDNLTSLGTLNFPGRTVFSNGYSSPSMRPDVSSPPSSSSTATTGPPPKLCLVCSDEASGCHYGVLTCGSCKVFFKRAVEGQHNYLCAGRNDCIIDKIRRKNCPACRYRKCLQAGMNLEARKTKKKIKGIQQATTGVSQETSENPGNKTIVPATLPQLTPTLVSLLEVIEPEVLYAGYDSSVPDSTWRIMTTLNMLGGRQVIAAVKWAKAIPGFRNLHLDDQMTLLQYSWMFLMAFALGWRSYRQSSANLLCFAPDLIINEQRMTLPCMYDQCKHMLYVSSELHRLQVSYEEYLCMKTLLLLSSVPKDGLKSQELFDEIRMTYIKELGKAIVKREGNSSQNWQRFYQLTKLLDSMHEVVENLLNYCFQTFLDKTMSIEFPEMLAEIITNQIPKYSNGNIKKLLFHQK

[6] = target: Glucocorticoid receptor (Homo sapiens) (UniProt P04150); experiment: GR-EFC Redistribution (AID 451; calls by dose curve; further: potency means the concentration at half of the fitted maximal effect); settings: CHO-K1 GR-EFC translocation, beta-gal luminescence, 2 h
Summary of the method: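 CHO-K1 cells stably expressing nuclear-localized β-gal enzyme acceptor and GR fused C-terminally to the enzyme donor fragment; ligand-driven nuclear translocation restores β-gal by complementation. Compounds titrated up to 46 uM final, 2 h at 37 °C; luminescence read.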

[7] = target: Mitogen-activated protein kinase 10 (Mus musculus) (UniProt Q61831); experiment: JNK3 AlphaScreen Assay (AID 530; active means well fitted curve in either direction with a large enough effect, not every such curve was filed as active;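 further: kinase came from lysate of stimulated human HepG2 cells; signal reports phosphorylation of biotinylated GST-cJun 1-79 at Ser73 with 10 µM ATP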)
Summary of the method: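 Inhibitors reduce antibody binding to phosphorylated biotin-cJun, lowering AlphaScreen luminescence. Lysates from HepG2 cells pre-activated by IL-1beta plus TNF-alpha supplied JNK3; compounds were titrated.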

[8] = target: 3',5'-cyclic-AMP phosphodiesterase 4B (Homo sapiens) (UniProt Q07343); experiment: qHTS Assay for Inhibitors of PDE-IV (AID 607; active means well fitted activation curve with a large enough effect in the main read-out, with a control signal flat, not every such curve was filed as active)
Sequence of 3',5'-cyclic-AMP phosphodiesterase 4B (Homo sapiens) (Q07343 whole entry, looked up): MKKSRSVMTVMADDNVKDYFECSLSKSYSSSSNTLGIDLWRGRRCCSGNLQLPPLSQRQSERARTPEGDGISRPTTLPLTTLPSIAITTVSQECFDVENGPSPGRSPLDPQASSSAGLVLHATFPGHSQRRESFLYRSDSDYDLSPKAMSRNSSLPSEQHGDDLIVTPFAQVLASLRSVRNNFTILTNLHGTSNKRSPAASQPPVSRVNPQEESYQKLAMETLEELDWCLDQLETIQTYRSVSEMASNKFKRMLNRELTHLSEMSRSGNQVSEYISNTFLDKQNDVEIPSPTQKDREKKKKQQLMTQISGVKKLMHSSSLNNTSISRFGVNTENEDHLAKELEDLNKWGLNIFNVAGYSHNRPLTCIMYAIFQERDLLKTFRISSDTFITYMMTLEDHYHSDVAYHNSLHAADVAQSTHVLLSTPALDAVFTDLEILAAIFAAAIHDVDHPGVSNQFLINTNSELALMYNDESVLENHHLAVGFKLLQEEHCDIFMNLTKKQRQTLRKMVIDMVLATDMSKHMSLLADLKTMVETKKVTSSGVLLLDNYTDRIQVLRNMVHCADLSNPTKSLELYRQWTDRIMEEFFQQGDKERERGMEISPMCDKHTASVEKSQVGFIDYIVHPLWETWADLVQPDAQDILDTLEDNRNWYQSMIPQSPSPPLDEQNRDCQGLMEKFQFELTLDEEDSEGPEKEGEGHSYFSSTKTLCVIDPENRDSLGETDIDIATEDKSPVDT
Summary of the method: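 ACTOne HEK293 cells carry a modified cAMP-gated CNG channel and express endogenous PDE4; plated 1000 cells/well, compounds up to 22.9 uM final. Membrane-potential dye fluorescence (ex 535/em 590) was read; parental cells received 10 uM forskolin + 100 uM RO 20-1724.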

[9] = qHTS Assay for Lipid Storage Modulators (AID 1519; calls by dose curve); settings: Drosophila S3 cells, BODIPY lipid droplet/cell ratio, laser cytometry, cells loaded with oleic acid
Summary of the method: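 Cells seeded at 5,000 per well were treated with compounds over a concentration series and loaded with oleic acid (400 uM, as added). Lipid droplet fluorescence (488 nm excitation, 500-530 nm channel) was read by laser-scanning cytometry and normalized to 20 uM Triacsin C.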

[10] = target: ATP-dependent 6-phosphofructokinase (Trypanosoma brucei brucei) (UniProt O15648); experiment: qHTS Assay to Find Inhibitors of T. brucei phosphofructokinase: hit validation (AID 492961);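 further: luminescence reports ADP formed as PFK phosphorylates fructose-6-phosphate with ATP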
Sequence of ATP-dependent 6-phosphofructokinase (Trypanosoma brucei brucei) (O15648 whole entry, looked up): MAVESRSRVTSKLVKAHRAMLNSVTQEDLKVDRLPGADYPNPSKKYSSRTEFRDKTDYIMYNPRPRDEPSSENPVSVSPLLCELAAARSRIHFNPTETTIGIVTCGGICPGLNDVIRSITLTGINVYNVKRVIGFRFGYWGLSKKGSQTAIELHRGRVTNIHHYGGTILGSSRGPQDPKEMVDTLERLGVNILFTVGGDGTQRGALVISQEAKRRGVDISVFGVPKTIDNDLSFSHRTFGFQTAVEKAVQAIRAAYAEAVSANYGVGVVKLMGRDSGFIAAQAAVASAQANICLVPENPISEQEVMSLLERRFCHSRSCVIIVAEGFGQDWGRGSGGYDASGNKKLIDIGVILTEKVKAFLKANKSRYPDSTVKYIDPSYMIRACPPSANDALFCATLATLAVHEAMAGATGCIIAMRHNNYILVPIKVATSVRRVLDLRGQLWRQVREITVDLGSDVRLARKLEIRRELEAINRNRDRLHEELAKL
Summary of the method: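 Reaction: 0.1 M triethanolamine pH 8.0, 5 mM MgCl2, F6P 0.5 mM, ATP 0.1 mM, PFK 1.25 nM, 45 min RT. Read-out: ADP-Glo luminescence. Analysis: concentration-response fits, classed by r2 and efficacy.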

[11] = target: Ubiquitin carboxyl-terminal hydrolase 1 (Homo sapiens) (UniProt O94782); experiment: Inhibitors of USP1/UAF1: Pilot qHTS (AID 504865);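 further: rhodamine fluorescence freed from ubiquitin-rhodamine substrate followed over time; top concentration of the series differs between compounds; nearly all actives have a fitted effect of over 35% in size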
Sequence of Ubiquitin carboxyl-terminal hydrolase 1 (Homo sapiens) (O94782 whole entry, looked up): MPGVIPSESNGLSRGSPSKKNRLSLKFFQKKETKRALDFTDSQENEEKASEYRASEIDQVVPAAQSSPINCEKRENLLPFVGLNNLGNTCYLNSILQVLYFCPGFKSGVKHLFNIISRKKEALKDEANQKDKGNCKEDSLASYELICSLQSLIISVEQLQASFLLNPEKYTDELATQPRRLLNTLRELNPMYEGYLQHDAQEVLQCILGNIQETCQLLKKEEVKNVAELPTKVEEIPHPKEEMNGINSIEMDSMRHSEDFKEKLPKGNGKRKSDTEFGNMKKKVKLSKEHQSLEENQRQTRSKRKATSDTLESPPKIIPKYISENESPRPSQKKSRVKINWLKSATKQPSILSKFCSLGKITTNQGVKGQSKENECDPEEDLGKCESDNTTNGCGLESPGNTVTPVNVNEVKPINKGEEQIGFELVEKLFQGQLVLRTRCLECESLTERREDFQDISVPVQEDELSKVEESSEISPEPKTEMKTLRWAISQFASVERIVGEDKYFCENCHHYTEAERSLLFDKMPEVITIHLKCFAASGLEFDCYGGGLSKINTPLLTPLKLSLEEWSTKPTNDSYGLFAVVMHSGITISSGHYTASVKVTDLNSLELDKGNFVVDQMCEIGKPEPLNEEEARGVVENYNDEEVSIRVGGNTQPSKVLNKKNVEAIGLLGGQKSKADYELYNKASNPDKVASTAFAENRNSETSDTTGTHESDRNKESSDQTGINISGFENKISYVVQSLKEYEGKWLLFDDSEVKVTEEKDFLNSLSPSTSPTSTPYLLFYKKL
Summary of the method: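 USP1/UAF1 complex (1nM) preincubated with compound 15 min at room temperature, then Ub-Rho substrate (150nM final) added. Fluorescence read kinetically at 480/540 nm, 6 reads every 60 seconds. Buffer: 50mM HEPES pH 7.8, 0.5mM EDTA, 0.1 mg/ml BSA, 1mM TCEP, 0.01% Tween-20.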

[12] = qHTS profiling for inhibitors of Plasmodium falciparum proliferation (AID 504749); further: potency means the concentration at half of the fitted maximal effect; on all read-outs here: nearly all actives have a fitted effect of over 60% in size; settings: P. falciparum in erythrocytes, SYBR Green DNA, 72 h; for activity, negative = inhibition: at 12.8 µM (top of the series)
Summary of the method: (§1)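 Parasite proliferation within erythrocytes, 72 h exposure. Endpoint: SYBR Green I fluorescence after overnight lysis at room temperature. Controls: 0.29 uM artemisinin, DMSO.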

C2A = experiment: as above; settings: P. falciparum in erythrocytes, SYBR Green DNA, 72 h; series mostly up to 12.8 µM
Summary of the method: as §1

CP191 = experiment: as above; settings: P. falciparum in erythrocytes, SYBR Green DNA, 72 h; series mostly up to 12.8 µM
Summary of the method: as §1

CP217 = experiment: as above; settings: P. falciparum in erythrocytes, SYBR Green DNA, 72 h; series mostly up to 12.8 µM
Summary of the method: as §1

CP250 = experiment: as above; settings: P. falciparum in erythrocytes, SYBR Green DNA, 72 h; series mostly up to 12.8 µM
Summary of the method: as §1

CP256 = experiment: as above; settings: P. falciparum in erythrocytes, SYBR Green DNA, 72 h; series mostly up to 12.8 µM
Summary of the method: as §1

FAB9 = experiment: as above; settings: P. falciparum in erythrocytes, SYBR Green DNA, 72 h; series mostly up to 12.8 µM
Summary of the method: as §1

JCK = experiment: as above; settings: P. falciparum in erythrocytes, SYBR Green DNA, 72 h; series mostly up to 12.8 µM
Summary of the method: as §1

SC27B = experiment: as above; settings: P. falciparum in erythrocytes, SYBR Green DNA, 72 h; series mostly up to 12.8 µM
Summary of the method: as §1

[13] = measured here: cell count channel max response
[14] = measured here: lipid channel max response

## CC(C)(C)NC[C@H](O)COc1cccc2c1CCC(=O)N2
[1]
  outcome: inactive
[2]
  Potency: inactive
[3]
  activity change, negative = inhibition: -6.75% (inactive)
[4]
  outcome: inactive
[5]
  Potency: > 20.6 µM (inactive)
[6]
  Potency: > 20.6 µM (inactive)
[7]
  Potency: inactive
[8]
  outcome: inactive
[9]; at 25.7 µM (top of the series)
  activity change, negative = inhibition: -0.554% (inactive)
[9]; [13]
  max response: -2.13%
[9]; [14]
  max response: -1.05%
[10]
  outcome: inactive
[11]
  Potency: inactive
[12]; parasite line A
  activity, negative = inhibition: 7.75% (inactive)
[12]; parasite line B
  activity, negative = inhibition: -1.3% (inactive)
C2A
  Potency: inactive
CP191
  Potency: inactive
CP217
  Potency: inactive
CP250
  Potency: inactive
CP256
  Potency: inactive
FAB9
  Potency: inactive
JCK
  Potency: 8.91 µM (active)
SC27B
  Potency: inactive

## COc1cc(N)c(Cl)cc1C(=O)N[C@H]1CCN(CCCOc2ccc(F)cc2)C[C@H]1OC
[1]
  outcome: inactive
[2]
  Potency: inactive
[3]
  activity change, negative = inhibition: -12.4% (inactive)
[4]
  outcome: inactive
[5]
  Potency: > 20.6 µM (inactive)
[6]
  Potency: > 20.6 µM (inactive)
[7]
  Potency: inactive
[8]
  outcome: inactive
[9]; at 25.7 µM (top of the series)
  activity change, negative = inhibition: 2.27% (inactive)
[9]; [13]
  max response: -1.69%
[9]; [14]
  max response: 0.873%
[10]
  outcome: inactive
[11]
  Potency: inactive
[12]; parasite line A
  Potency: 3.55 µM (active)
CP191
  Potency: 2 µM (active)
CP256
  Potency: 2.82 µM (active)
FAB9
  Potency: inactive
JCK
  Potency: inactive

## Cc1cccc(C)c1NC(=O)[C@H](C)N
[1]
  outcome: inactive
[2]
  Potency: inactive
[3]
  activity change, negative = inhibition: -7.54% (inactive)
[4]
  outcome: inactive
[5]
  Potency: > 20.6 µM (inactive)
[6]
  Potency: > 20.6 µM (inactive)
[7]
  Potency: inactive
[9]; at 25.7 µM (top of the series)
  activity change, negative = inhibition: -1.94% (inactive)
[9]; [13]
  max response: -3.54%
[9]; [14]
  max response: -7.81%
[10]
  outcome: inactive
[11]
  Potency: inactive
[12]; parasite line A
  activity, negative = inhibition: 7.15% (inactive)
[12]; parasite line B
  activity, negative = inhibition: 10.5% (inactive)
C2A
  Potency: inactive
CP191
  Potency: inactive
CP217
  Potency: inactive
CP250
  Potency: inactive
CP256
  Potency: inactive
FAB9
  Potency: inactive
JCK
  Potency: inactive
SC27B
  Potency: inactive

## CC(C)C1=CC2=CC[C@@H]3[C@@](C)(C(=O)O)CCC[C@]3(C)C2CC1 (some centres undefined)
[9]; at 57.5 µM (top of the series)
  activity change, negative = inhibition: 0.573% (inactive)
[9]; [13]
  max response: -0.0856%
[9]; [14]
  max response: -0.672%

## CN1CC[C@@]23c4ccccc4N[C@H]1[C@]21CCN(C)[C@@H]3Nc2ccccc21
[1]
  outcome: inactive
[2]
  Potency: inactive
[3]
  activity change, negative = inhibition: -9.09% (inactive)
[4]
  outcome: inactive
[5]
  Potency: > 20.6 µM (inactive)
[6]
  Potency: > 20.6 µM (inactive)
[7]
  Potency: inactive
[8]
  outcome: inactive
[9]; at 25.7 µM (top of the series)
  activity change, negative = inhibition: -2.36% (inactive)
[9]; [13]
  max response: -9.01%
[9]; [14]
  max response: -11.8%
[11]
  Potency: inactive

## CCC(=O)O[C@@H]1[C@H](C)O[C@H](O[C@H]2[C@@H](N(C)C)[C@H](O)[C@@H](O[C@@H]3[C@@H](CC=O)C[C@@H](C)[C@@H](O)/C=C\C=C/C[C@@H](C)OC(=O)C[C@@H](OC(=O)CC)[C@H]3OC)O[C@H]2C)C[C@]1(C)O
[1]
  outcome: inactive
[2]
  Potency: inactive
[3]
  activity change, negative = inhibition: 3.96% (inactive)
[4]
  outcome: inactive
[5]
  Potency: > 20.6 µM (inactive)
[6]
  Potency: > 20.6 µM (inactive)
[7]
  Potency: inactive
[8]
  outcome: inactive
[9]; at 25.7 µM (top of the series)
  activity change, negative = inhibition: -0.346% (inactive)
[9]; [13]
  max response: -5.96%
[9]; [14]
  max response: -6.47%
[10]
  outcome: inactive
[12]; parasite line A
  activity, negative = inhibition: -18.8% (inactive)
[12]; parasite line B
  activity, negative = inhibition: -28.9% (inactive)
C2A
  Potency: inactive
CP191
  Potency: inactive
CP217
  Potency: inactive
CP250
  Potency: inactive
FAB9
  Potency: inactive
JCK
  Potency: inactive
SC27B
  Potency: inactive
